# Data as given in PubChem BioAssay (NCI).
# About 83,000 compounds went through this panel and 20% of them were active in at least one assay; those are over-represented in the sample as a whole.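 Cell lines were cultured in 96-well plates, exposed to a single compound concentration, and assessed for percent growth 48 hours later.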 Unmarked numbers belong to inactive results. The source made the active and inactive calls. How the source made its calls: active means growth percent below 10; inactive means the rest.
# System: IGROV1 ovarian
# Experiment: NCI-60 one-dose screen, 48 h (100 = growth as untreated, 0 = no growth, -100 = all killed)
# Settings: 10 µM
row,Structure (SMILES),growth
1,CC1(C)CNC(=O)N1,99.9%
2,CCCCCCCCCCCCc1ccc(C(=O)/C=C/C(=O)O)cc1,72.7%
3,NC1CCC(Nc2nc(NCc3ccc(-c4cccs4)nc3)c3ncn(C4CCCC4)c3n2)CC1 (centres undefined),8.26% (active)
4,Clc1cc(Cl)c(OCCCCCCN2CCNCC2)c(Cl)c1,46.6%
5,O=c1oc2cc(OS(=O)(=O)C3CC3)ccc2c2c1CCCCCC2,103%
6,CCOC(=O)c1c(Cl)c2c(n1Cc1cccc(OC)c1)-c1oncc1CC2,23.5%
7,COc1cc2nc(Sc3sc(N)nc3C)n(-c3ccc(Oc4ccccc4)cc3)c(=O)c2cc1OC,107%
8,Cc1cccc2c(Nc3ccc(NS(C)(=O)=O)cc3)c3ccc([N+](=O)[O-])cc3nc12,-27.4% (active)
9,O=C(Nc1ccc(CN2CCOCC2)cc1)c1ccc(-c2cc(Cl)ccc2Cl)o1,34%
10,COc1c(-c2c3sc(=O)[nH]c3nc3c2c(=O)[nH]n3C(C)C)cc2c(c1OC)OCO2,102%
11,COc1cc(C2C=C(c3ccc(Cl)c(Cl)c3)N=C3SC(C)=CN32)cc(OC)c1OC (centres undefined),85.6%
12,N#Cc1c(-c2ccccc2)nc(SCC(=O)N2CCOCC2)[nH]c1=O,112%
13,Clc1cc(Cl)c(Cl)c(-c2nc(-c3cccnc3)cs2)c1,49.6%

# System: OVCAR-3 ovarian
# Experiment: as above
# Settings: 10 µM
row,Structure (SMILES),growth
1,Nc1ccn([C@@H]2O[C@H](COP(=O)(O)O[C@@H]3C[C@H](n4cc(F)c(=O)[nH]c4=O)O[C@@H]3COP(=O)(O)O[C@@H]3C[C@H](n4cc(F)c(=O)[nH]c4=O)O[C@@H]3COP(=O)(O)O[C@@H]3C[C@H](n4cc(F)c(=O)[nH]c4=O)O[C@@H]3COP(=O)(O)O[C@@H]3C[C@H](n4cc(F)c(=O)[nH]c4=O)O[C@@H]3COP(=O)(O)O[C@@H]3C[C@H](n4cc(F)c(=O)[nH]c4=O)O[C@@H]3COP(=O)(O)O[C@@H]3C[C@H](n4cc(F)c(=O)[nH]c4=O)O[C@@H]3COP(=O)(O)O[C@@H]3C[C@H](n4cc(F)c(=O)[nH]c4=O)O[C@@H]3COP(=O)(O)O[C@@H]3C[C@H](n4cc(F)c(=O)[nH]c4=O)O[C@@H]3COP(=O)(O)O[C@@H]3C[C@H](n4cc(F)c(=O)[nH]c4=O)O[C@@H]3COP(=O)(O)O[C@@H]3C[C@H](n4cc(F)c(=O)[nH]c4=O)O[C@@H]3COP(=O)(O)OCCOCCOCCOCCOCCOCCO)[C@H](O)C2O)c(=O)n1 (some centres undefined),64.5%
2,CCCCN(CCCC)c1ccc(C(=NC(C)CCCN(CC)CC)c2ccc(N(C)C)cc2)cc1 (centres undefined),-47.7% (active)
3,Cc1nc2cc(-n3c(-c4ccc(F)cc4)nc4ccccc4c3=O)ccc2n1Cc1ccccc1,-18.7% (active)
4,CN(C)Cc1cccs1,101%
5,Nc1nsc(C(=O)c2ccc(O)cc2)n1,95.2%
6,O=C(CSc1nnc(-c2ccc(Cl)cc2)o1)c1ccccc1,102%
7,NC1CCC(Nc2nc(NCc3ccc(-c4cccs4)nc3)c3ncn(C4CCCC4)c3n2)CC1 (centres undefined),2.56% (active)
8,CCCCOCC(=O)NC(NP(=O)(N(C)C)N(C)C)C(Cl)(Cl)Cl (centres undefined),98%
9,CCOc1ccc(-n2cc(-c3ccc(N(C)C)cc3)[n+]3c2CCCCC3)cc1,21.8%
10,CCC1(C)OC(=O)NC1=O (centres undefined),112%
11,CC(=O)Nc1ccc(Sc2ccc(NC(C)=O)cc2)cc1,102%
12,O=C1CC[C@@H](C(=O)N[C@H]2CSSC[C@@H](C(=O)NCCc3ccccc3)NC(=O)[C@H](Cc3ccccc3)NC(=O)[C@@H]3CCCN3C(=O)[C@@H]3CCCN3C2=O)N1,104%
13,O=C1CC(c2cccc(-c3cccnc3)c2)=Nc2ccc(Br)cc2N1,45%
14,Clc1cc(Cl)c(OCCCCCCN2CCNCC2)c(Cl)c1,45.7%
15,CCCCCC(CCC)COC(=O)c1ccc(OC)cc1 (centres undefined),111%
16,C=C1C(=O)O[C@H]2[C@H]1CC/C(COC(=O)OCCCCCOC(=O)OC/C1=C/CC[C@@]3(C)O[C@H]3[C@H]3OC(=O)C(=C)[C@@H]3CC1)=C\CC[C@@]1(C)O[C@@H]21,-97.5% (active)

row,Structure (SMILES),growth
1,CCOC(=O)c1c(Cl)c2c(n1Cc1cccc(OC)c1)-c1oncc1CC2,-34.9% (active)
2,CCCCCCCCCCN=C(c1ccc(N(C)C)cc1)c1ccc(N(C)C)cc1,2.1% (active)
3,C[C@H](NC(=O)[C@@H]1CSSC[C@@H](NC(=O)Cc2nc3ccccc3cc2O)C(=O)NCC(=O)N1C)c1ccccc1,99%
4,O=C(Nc1ccc(CN2CCOCC2)cc1)c1ccc(-c2cc(Cl)ccc2Cl)o1,70.9%
5,COc1ccc(-c2nnc(SCC(=O)c3ccccc3)o2)cc1,105%
6,S=c1c2ncccc2c(-c2ccccn2)nn1Cc1ccccn1,115%
7,O=C(NCCc1nccs1)c1cnc2c(S)cccc2c1,5.69% (active)
8,N#Cc1c(-c2ccccc2)nc(SCC(=O)N2CCOCC2)[nH]c1=O,110%
9,CCCCCCN=C(N)CCCCCCCCCCC(N)=NCCCCCC,20%
10,CNC(=O)c1cc(Oc2ccc(NC(=O)Nc3ccc(Cl)c(C(C)(C)C)c3)c(F)c2)ccn1,40.5%
11,CN(C)c1ccc2c(c1)OC(N)=C(C#N)C2c1ccc2c(c1)CCO2 (centres undefined),-3.4% (active)
12,CCc1c(C(=O)NCc2c(O)ccc3cccc(O)c23)[nH]c(C)c1C(C)=O,12.6%
13,CC(=O)c1ccc(NCn2nc(-c3ccc(Cl)cc3)oc2=S)cc1,108%
14,COC(=O)c1cnc2c(c1)Oc1ccc(Cl)cc1-c1cc(C)nn1-2,44.5%
15,Clc1cc(Cl)c(Cl)c(-c2nc(-c3cccnc3)cs2)c1,71.7%
